# Source: publication PMC9838217, “Structure of SALL4 zinc finger domain reveals link between AT-rich DNA binding and Okihiro syndrome”
# Numbering of substitutions follows the chain as printed.
# Columns and labels:
# Assay in all cases: HT-SELEX; high values mean tight binding
# Conditions in all cases: protein: recombinant; vector His6-GST; dsDNA, one strand shown
# SALL4 ZFC4 WT (HT-SELEX) = target: T1, SALL4 ZFC4 WT (HT-SELEX) (Mus musculus, UniProt Q8BX22 870-940)
# T1 sequence: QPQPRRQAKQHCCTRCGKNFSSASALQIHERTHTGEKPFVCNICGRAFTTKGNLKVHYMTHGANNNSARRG
# In short: (§1)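 Library DNA (1.5 µg in cycle one, 200 ng in later cycles) was incubated with 1 µg of purified recombinant mouse SALL4 zinc finger cluster 4, residues 870–940, in 100 µl buffer (10 mM Tris–HCl pH 7.5, 50 mM NaCl, poly(dI-dC), DTT) at room temperature for 10 min. Up to 6 rounds of Ni2+ bead capture, washing, PCR amplification and reselection were run in triplicate. Reads from MiSeq sequencing were scanned for 6-mers. For each canonical k-mer, binding signal is its read fraction as fold change versus the original random library.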
# [1] = target: T2, SALL4 ZFC4 R900W (HT-SELEX) (Mus musculus, UniProt Q8BX22 870-940, R900W)
# T2 sequence: T1 sequence with R31W
# In short: as §1
# [2] = target: T3, SALL4 ZFC4 G921D (HT-SELEX) (Mus musculus, UniProt Q8BX22 870-940, G921D)
# T3 sequence: T1 sequence with G52D
# In short: as §1
Sequence,binding signal (SALL4 ZFC4 WT (HT-SELEX)) [fold-change vs cycle 0],binding signal [1] [fold-change vs cycle 0],binding signal [2] [fold-change vs cycle 0]
ATAGTC,1.25 ± 0.0415,1.31 ± 0.0594,1.33 ± 0.0589
GCCTAA,0.547 ± 0.0354,0.643 ± 0.0255,0.746 ± 0.0372
GATGTA,1.358 ± 0.0117,1.425 ± 0.0112,1.34 ± 0.0458
GCTAAA,0.898 ± 0.0417,1 ± 0.0491,1.03 ± 0.0278
TGGACA,0.662 ± 0.0418,0.761 ± 0.0205,0.847 ± 0.0377
GAGGTA,0.857 ± 0.032,0.988 ± 0.0197,0.996 ± 0.0208
AAGAGG,0.855 ± 0.0331,1.01 ± 0.0625,0.999 ± 0.0313
CACCGA,0.338 ± 0.00929,0.392 ± 0.0114,0.523 ± 0.056
GCTCTA,0.572 ± 0.0244,0.686 ± 0.0351,0.788 ± 0.0186
CGTATA,1.19 ± 0.0262,1.2 ± 0.0145,1.18 ± 0.0335
CAAGTC,0.742 ± 0.0124,0.878 ± 0.025,0.942 ± 0.0196
CAAGGC,0.301 ± 0.0203,0.371 ± 0.0118,0.492 ± 0.0622
CGGAAC,0.339 ± 0.0284,0.417 ± 0.0399,0.524 ± 0.0677
AATGCA,1.12 ± 0.0474,1.11 ± 0.069,1.15 ± 0.0324
AAGTAA,2.17 ± 0.0689,2.26 ± 0.152,1.91 ± 0.204
ACAAGT,1.24 ± 0.0226,1.4 ± 0.0269,1.35 ± 0.0304
ACGGTA,0.715 ± 0.031,0.817 ± 0.0376,0.852 ± 0.0147
GTTTGA,1.14 ± 0.0365,1.26 ± 0.0348,1.23 ± 0.0615
GTATTA,2.23 ± 0.186,1.98 ± 0.125,1.76 ± 0.141
AATGGA,1.38 ± 0.0388,1.47 ± 0.0617,1.39 ± 0.0841
GTAATA,2.33 ± 0.177,2.09 ± 0.144,1.81 ± 0.189
GCATAC,0.665 ± 0.00696,0.738 ± 0.0335,0.819 ± 0.0421
GACAAC,0.673 ± 0.0124,0.798 ± 0.0444,0.89 ± 0.0263
ACATTA,2.1 ± 0.0777,2.03 ± 0.0851,1.81 ± 0.142
ATAGAG,1.4 ± 0.0362,1.43 ± 0.0403,1.38 ± 0.0574
GACGTC,0.306 ± 0.00649,0.386 ± 0.024,0.522 ± 0.0468
CGTTAA,1.13 ± 0.0737,1.25 ± 0.0783,1.17 ± 0.0825
GCGTAA,0.494 ± 0.0275,0.556 ± 0.0061,0.651 ± 0.033
AACTTA,2.13 ± 0.126,2.11 ± 0.126,1.89 ± 0.231
CTTAAA,1.73 ± 0.0848,1.87 ± 0.112,1.65 ± 0.165
